The campaign covered roughly 5,500 compounds. About 2,000 (36%) were called active. About 18% were inconclusive and are not listed. Cut-off read from the data, not from the text of the source: active = normalized growth mostly below about 0.91 (no sharp cut-off); inconclusive = no clear call, values can overlap the other calls; inactive = mostly above about 0.92. Some of the results follow.
Assay: chemical genetic growth profiling, strain panel (AID 1159580);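 note: tested at 20 µM; growth read once vehicle control cultures reached saturation at 30 °C; 1 = growth at the plate median or of vehicle wells; lower values mean less growth of the strain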
Conditions: growth OD

Measured: normalized growth

CCCC(=O)Nc1ccc(OCC(O)CNC(C)C)c(C(C)=O)c1 (configuration not stated)
inactive: S. cerevisiae deletion strains, locus YJR075W, strain HOC1, hits give low values 1.03 | S. cerevisiae deletion strains, locus YKL009W, strain mrt4, hits give low values 1.02 | S. cerevisiae deletion strains, locus YKL068W, hits give low values 1.02 | S. cerevisiae deletion strains, locus YKL085W, strain MDH1 (second series), hits give low values 1.01 | S. cerevisiae deletion strains, locus YKL085W, strain MDH1, hits give low values 1.01 | S. cerevisiae deletion strains, locus YKL160W, strain elf1, hits give low values 1.02 | S. cerevisiae deletion strains, locus YKL190W, strain CNB1, hits give low values 1.01 | S. cerevisiae deletion strains, locus YKR001C, strain vps1, hits give low values 1.04 | S. cerevisiae deletion strains, locus YKR026C, strain gcn3, hits give low values 1.01 | S. cerevisiae deletion strains, locus YKR091W, strain srl3, hits give low values 1 | S. cerevisiae deletion strains, locus YLL001W, strain dnm1, hits give low values 1.02 | S. cerevisiae deletion strains, locus YLL026W, hits give low values 1.01 | S. cerevisiae deletion strains, locus YLL041C, strain sdh2, hits give low values 1.01 | S. cerevisiae deletion strains, locus YLR027C, strain aat2, hits give low values 1.01 | S. cerevisiae deletion strains, locus YLR039C, strain RIC1, hits give low values 1.06 | S. cerevisiae deletion strains, locus YLR058C, strain SHM2, hits give low values 1.01 | S. cerevisiae deletion strains, locus YLR102C, strain apc9, hits give low values 1.01 | S. cerevisiae deletion strains, locus YLR113W, strain HOG1, hits give low values 0.999 | S. cerevisiae deletion strains, locus YLR221C, strain rsa3, hits give low values 1.01 | S. cerevisiae deletion strains, locus YLR258W, strain gsy2, hits give low values 1.02 | S. cerevisiae deletion strains, locus YLR262C, strain YPT6 (second series), hits give low values 1.02 | S. cerevisiae deletion strains, locus YLR262C, strain YPT6, hits give low values 1.02 | S. cerevisiae deletion strains, locus YLR268W, strain sec22, hits give low values 1.05 | S. cerevisiae deletion strains, locus YLR320W, strain mms22, hits give low values 1 | S. cerevisiae deletion strains, locus YLR330W, strain CHS5, hits give low values 1.01 | S. cerevisiae deletion strains, locus YLR342W, strain FKS1 (second series), hits give low values 1 | S. cerevisiae deletion strains, locus YLR342W, strain FKS1, hits give low values 1.01 | S. cerevisiae deletion strains, locus YLR357W, strain rsc2, hits give low values 0.97 | S. cerevisiae deletion strains, locus YLR370C, strain arc18, hits give low values 1.02 | S. cerevisiae deletion strains, locus YLR371W, strain rom2, hits give low values 1.02 | S. cerevisiae deletion strains, locus YLR384C, strain iki3, hits give low values 1.01 | S. cerevisiae deletion strains, locus YLR418C, strain cdc73, hits give low values 1.05 | S. cerevisiae deletion strains, locus YML016C, strain PPZ1, hits give low values 1.01 | S. cerevisiae deletion strains, locus YML032C, strain rad52, hits give low values 1.02 | S. cerevisiae deletion strains, locus YML120C, strain ndi1, hits give low values 0.999 | S. cerevisiae deletion strains, locus YML124C, strain tub3, hits give low values 1.02 | S. cerevisiae deletion strains, locus YMR058W, strain fet3, hits give low values 1 | S. cerevisiae deletion strains, locus YMR078C, strain ctf18, hits give low values 1.02 | S. cerevisiae deletion strains, locus YMR125W, strain sto1, hits give low values 1 | S. cerevisiae deletion strains, locus YMR129W, hits give low values 1.01 | S. cerevisiae deletion strains, locus YMR205C, strain PFK2, hits give low values 1 | S. cerevisiae deletion strains, locus YMR223W, strain ubp8, hits give low values 1 | S. cerevisiae deletion strains, locus YMR231W, strain pep5, hits give low values 1.02 | S. cerevisiae deletion strains, locus YMR263W, strain SAP30, hits give low values 1.02 | S. cerevisiae deletion strains, locus YMR307W, strain GAS1, hits give low values 1.03 | S. cerevisiae deletion strains, locus YNL067W, strain RPL9B, hits give low values 1.03 | S. cerevisiae deletion strains, locus YNL071W, strain lat1, hits give low values 1.02 | S. cerevisiae deletion strains, locus YNL128W, strain TEP1, hits give low values 1.01 | S. cerevisiae deletion strains, locus YNL153C, strain GIM3, hits give low values 1.02 | S. cerevisiae deletion strains, locus YNL183C, strain NPR1, hits give low values 0.97 | S. cerevisiae deletion strains, locus YNL209W, strain ssb2, hits give low values 1.04 | S. cerevisiae deletion strains, locus YNL233W, strain BNI4, hits give low values 1.01 | S. cerevisiae deletion strains, locus YNL248C, strain rpa49, hits give low values 1.03 | S. cerevisiae deletion strains, locus YNL250W, strain rad50, hits give low values 1.01 | S. cerevisiae deletion strains, locus YNL271C, strain bni1, hits give low values 1.02 | S. cerevisiae deletion strains, locus YNL298W, strain CLA4, hits give low values 1.02 | S. cerevisiae deletion strains, locus YNL307C, strain MCK1, hits give low values 1.02 | S. cerevisiae deletion strains, locus YNL322C, strain KRE1 (second series), hits give low values 1.03 | S. cerevisiae deletion strains, locus YNL322C, strain KRE1, hits give low values 1.01 | S. cerevisiae deletion strains, locus YNR049C, strain mso1, hits give low values 1.01 | S. cerevisiae deletion strains, locus YNR052C, strain pop2, hits give low values 1.02 | S. cerevisiae deletion strains, locus YOL006C, strain TOP1, hits give low values 1.07 | S. cerevisiae deletion strains, locus YOL012C, strain htz1 0.744 | S. cerevisiae deletion strains, locus YOL147C, strain pex11, hits give low values 1.02 | S. cerevisiae deletion strains, locus YOR001W, strain rrp6, hits give low values 1.01 | S. cerevisiae deletion strains, locus YOR061W, strain CKA2, hits give low values 1.01 | S. cerevisiae deletion strains, locus YOR069W, strain VPS5, hits give low values 1.01 | S. cerevisiae deletion strains, locus YOR070C, strain gyp1, hits give low values 1.02 | S. cerevisiae deletion strains, locus YOR080W, strain dia2, hits give low values 1.02 | S. cerevisiae deletion strains, locus YOR083W, strain WHI5, hits give low values 0.988 | S. cerevisiae deletion strains, locus YOR106W, strain vam3, hits give low values 1.03 | S. cerevisiae deletion strains, locus YOR136W, strain idh2, hits give low values 1.01 | S. cerevisiae deletion strains, locus YOR144C, strain elg1, hits give low values 1.02 | S. cerevisiae deletion strains, locus YOR184W, strain ser1, hits give low values 1.03 | S. cerevisiae deletion strains, locus YOR231W, strain MKK1, hits give low values 0.993 | S. cerevisiae deletion strains, locus YOR265W, strain rbl2, hits give low values 1.02 | S. cerevisiae deletion strains, locus YOR270C, strain vph1, hits give low values 1.07 | S. cerevisiae deletion strains, locus YOR290C, strain snf2, hits give low values 1.05 | S. cerevisiae deletion strains, locus YOR316C, strain cot1, hits give low values 1.02 | S. cerevisiae deletion strains, locus YPL051W, strain arl3, hits give low values 1 | S. cerevisiae deletion strains, locus YPL055C, strain LGE1, hits give low values 1.07 | S. cerevisiae deletion strains, locus YPL078C, strain atp4, hits give low values 1.03 | S. cerevisiae deletion strains, locus YPL106C, strain sse1, hits give low values 1.02 | S. cerevisiae deletion strains, locus YPL240C, strain hsp82, hits give low values 1.03 | S. cerevisiae deletion strains, locus YPL241C, strain CIN2, hits give low values 1.01 | S. cerevisiae deletion strains, locus YPL256C, strain CLN2, hits give low values 0.992 | S. cerevisiae deletion strains, locus YPR119W, strain clb2, hits give low values 1.01 | S. cerevisiae deletion strains, locus YPR141C, strain kar3, hits give low values 1.01 | S. cerevisiae deletion strains, locus YPR163C, strain tif3, hits give low values 1.02 | S. cerevisiae deletion strains, locus YPR167C, strain met16, hits give low values 1.01 | S. cerevisiae deletion strains, strain wtn01, hits give low values 1.03 | S. cerevisiae strains, strain wild type, hits give low values 1.02
